# Reference: PubChem BioAssay
# The source made the active and inactive calls.
# Legend:
# [1] = tested on: Plasmodium falciparum Sir2 (PF13_0152, Sir2A); assay: Plasmodium falciparum Sir2A binding compounds – biochemical, small-molecule microarray, 635 nm fluorescence, primary screen (AID 1098); conditions: fluorescence 635 nm, higher = more signal;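 further: score merges spot fluorescence intensity with its signal-to-noise ratio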
# [2] = probe aDKK1 binding to arrayed compounds – biochemical, biotinylated probe, 635/667 nm fluorescence, primary screen (AID 1099); conditions: small-molecule microarray, higher = more signal;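 further: score merges 667nm spot fluorescence with signal to noise across triplicate slides; reference of the scale not given here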
# [3] = probe aCHRDL2 binding to arrayed compounds – biochemical, biotinylated probe, 635/667 nm fluorescence, primary screen (AID 1100); conditions: small-molecule microarray, higher = more signal
# [4] = change in splice reporter luminescence, either direction, cell-based, HEK293, spliceosome inhibition project, primary screen (AID 1101); conditions: HEK293 splicing luciferase reporter, 24 h, higher = more signal, called active from +8 up or from −8 down;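 further: HEK293 cells carrying a splicing-competent luciferase reporter gene; test concentration not given here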
# [5] = target: Fibroblast growth factor 10 (Homo sapiens) (UniProt O15520); assay: compounds binding fibroblast growth factor 10 – biochemical, small-molecule microarray, 635 nm fluorescence, primary screen (AID 1102); conditions: FGF10 binding, fluorescence 635 nm, higher = more signal
# Sequence of Fibroblast growth factor 10 (Homo sapiens) (O15520 whole entry, looked up): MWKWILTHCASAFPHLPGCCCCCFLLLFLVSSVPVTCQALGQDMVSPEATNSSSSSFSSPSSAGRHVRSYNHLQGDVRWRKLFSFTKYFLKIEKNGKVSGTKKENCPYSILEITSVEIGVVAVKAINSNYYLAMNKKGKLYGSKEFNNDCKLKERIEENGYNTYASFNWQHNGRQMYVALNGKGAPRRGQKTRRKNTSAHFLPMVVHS
# [6] = tested on: glycogen synthase kinase-3 (GSK3A per assay name; protocol says GSK3B); assay: compounds binding glycogen synthase kinase-3 – biochemical, small-molecule microarray, 635 nm fluorescence, GSK3A, primary screen (AID 1103); conditions: fluorescence 635 nm, higher = more signal; further: the record names both GSK3A and GSK3B
# [7] = target: Epidermal growth factor receptor (Homo sapiens) (UniProt P00533); assay: compounds binding epidermal growth factor receptor – biochemical, small-molecule microarray, 635 nm fluorescence, primary screen (AID 1104); conditions: EGFR binding, higher = more signal;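 further: score merges 667 nm emission intensity with spot signal to noise over triplicate slides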
# Sequence of Epidermal growth factor receptor (Homo sapiens) (P00533 whole entry, looked up): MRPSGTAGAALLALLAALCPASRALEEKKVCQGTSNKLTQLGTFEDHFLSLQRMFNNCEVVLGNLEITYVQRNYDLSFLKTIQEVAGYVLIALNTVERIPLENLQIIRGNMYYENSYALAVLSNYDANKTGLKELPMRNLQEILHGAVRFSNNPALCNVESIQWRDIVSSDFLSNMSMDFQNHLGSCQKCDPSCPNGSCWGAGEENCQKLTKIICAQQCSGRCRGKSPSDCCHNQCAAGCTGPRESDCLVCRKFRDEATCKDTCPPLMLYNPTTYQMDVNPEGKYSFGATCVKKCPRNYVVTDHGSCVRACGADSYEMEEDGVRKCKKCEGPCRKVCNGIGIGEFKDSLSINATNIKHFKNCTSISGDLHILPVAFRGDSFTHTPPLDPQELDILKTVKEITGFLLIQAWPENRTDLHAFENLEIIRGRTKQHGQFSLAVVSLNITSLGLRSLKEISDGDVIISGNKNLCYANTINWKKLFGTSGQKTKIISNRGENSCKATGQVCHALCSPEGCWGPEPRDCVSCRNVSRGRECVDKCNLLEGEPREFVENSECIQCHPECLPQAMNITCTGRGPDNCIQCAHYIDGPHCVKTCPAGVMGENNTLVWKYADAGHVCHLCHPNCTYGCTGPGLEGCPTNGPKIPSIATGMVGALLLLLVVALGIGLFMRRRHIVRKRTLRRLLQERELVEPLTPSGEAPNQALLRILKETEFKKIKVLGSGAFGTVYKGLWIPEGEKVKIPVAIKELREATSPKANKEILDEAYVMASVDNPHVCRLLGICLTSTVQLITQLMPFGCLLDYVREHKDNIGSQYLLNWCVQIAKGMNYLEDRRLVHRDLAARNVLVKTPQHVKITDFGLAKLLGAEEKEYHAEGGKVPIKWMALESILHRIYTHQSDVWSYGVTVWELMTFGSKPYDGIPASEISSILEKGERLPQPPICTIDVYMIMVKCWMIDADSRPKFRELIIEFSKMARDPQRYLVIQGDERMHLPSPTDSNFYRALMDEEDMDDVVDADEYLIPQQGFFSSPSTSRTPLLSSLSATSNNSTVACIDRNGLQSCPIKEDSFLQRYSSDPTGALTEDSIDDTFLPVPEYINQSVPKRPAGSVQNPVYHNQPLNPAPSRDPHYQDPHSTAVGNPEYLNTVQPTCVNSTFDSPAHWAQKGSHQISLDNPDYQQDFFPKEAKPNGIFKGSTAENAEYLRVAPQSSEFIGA
# [8] = target: Follistatin-related protein 3 (Homo sapiens) (UniProt O95633); assay: compounds binding follistatin-related protein 3 – biochemical, small-molecule microarray, 635 nm fluorescence, primary screen (AID 1105); conditions: FSTL3 binding, higher = more signal;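 further: score merges emission near 667 nm and signal to noise per printed spot across three slides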
# Sequence of Follistatin-related protein 3 (Homo sapiens) (O95633 whole entry, looked up): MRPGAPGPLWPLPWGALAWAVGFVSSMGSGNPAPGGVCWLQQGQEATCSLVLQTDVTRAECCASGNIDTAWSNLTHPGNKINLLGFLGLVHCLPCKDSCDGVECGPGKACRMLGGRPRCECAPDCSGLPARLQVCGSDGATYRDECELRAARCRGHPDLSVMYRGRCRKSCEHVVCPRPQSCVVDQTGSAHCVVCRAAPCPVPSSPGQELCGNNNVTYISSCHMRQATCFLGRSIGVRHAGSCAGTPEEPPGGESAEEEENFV
# [9] = target: Dickkopf-related protein 1 (Homo sapiens) (UniProt O94907); assay: small molecules binding DKK1 protein – biochemical, small-molecule microarray, 635 nm fluorescence scan, primary screen (AID 1106); conditions: higher = more signal;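 further: score merges emission near 667 nm with signal to noise over three replicate slides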
# Sequence of Dickkopf-related protein 1 (Homo sapiens) (O94907 whole entry, looked up): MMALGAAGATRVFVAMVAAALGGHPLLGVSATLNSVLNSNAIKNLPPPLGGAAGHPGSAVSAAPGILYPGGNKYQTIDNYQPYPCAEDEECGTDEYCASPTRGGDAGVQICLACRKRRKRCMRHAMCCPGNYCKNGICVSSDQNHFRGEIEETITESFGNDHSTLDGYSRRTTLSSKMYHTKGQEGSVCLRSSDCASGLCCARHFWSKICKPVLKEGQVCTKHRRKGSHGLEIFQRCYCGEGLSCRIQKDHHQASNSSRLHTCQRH
# [10] = tested on: Inhibin beta A chain (activin A); assay: small molecules binding activin A – biochemical, small-molecule microarray, 635 nm fluorescence scan, primary screen (AID 1107); conditions: INHBA, higher = more signal;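 further: mouse activin A protein probed at 4.33 µg/mL on printed slides; score merges bound-protein fluorescence near 667 nm with spot signal-to-noise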
SMILES,composite z-score [1],composite z-score [2],composite z-score [3],z-score [4],composite z-score [5],composite z-score [6],composite z-score [7],composite z-score [8],composite z-score [9],composite z-score [10]
O=C1C2C=CC(C(O)c3ccccc3)N(Nc3ccccc3F)C2C(=O)N1c1ccccc1 (stereo not given),0.797,-0.168,0.24,-0.245 (inactive),0.311,-0.178,0.223,0.341,0.0646,0.626
O=C1O[C@@H](c2ccccc2)[C@@H](c2ccccc2)N2[C@@H](c3ccc(OCCO)cc3)[C@]3(C(=O)Nc4ccccc43)[C@@H](C(=O)O)[C@H]12,0.327,-0.483,0.273,-0.715 (inactive),0.119,-0.739,-0.38,-0.415,-0.32,0.758
CC(=O)c1ccc(C(O)C2C=CC3C(=O)N(c4ccccc4)C(=O)C3N2Nc2ccc(C#N)cc2)cc1 (stereo not given),0.45,0.204,0.764,0.744 (inactive),-0.0433,0.582,0.262,0.133,-0.594,0.443
COc1ccc([Si](C)(C)[C@@H]2[C@@H](CCO)O[C@]3(C(=O)N(Cc4ccc(N5CCCCC5=O)cc4)c4ccccc43)[C@H]2C)cc1,1.15,-0.128,-0.756,-1.73 (inactive),1.21,0.83,0.336,0.87,0.562,0.669
CN1C(=O)C2C=CC(C(O)COCc3ccccc3)N(N(c3ccccc3)c3ccccc3)C2C1=O (stereo not given),0.35,0.553,0.815,0.915 (inactive),0.126,-0.588,0.238,0.127,-0.674,-0.101
O=C1O[C@H](c2ccccc2)[C@H](c2ccccc2)N2[C@H]1[C@@H](C(=O)NC[C@H](O)c1ccccc1)[C@]1(C(=O)Nc3ccc(C#CCCO)cc31)[C@H]2c1ccc(OCCO)cc1,1.58,0.222,0.0751,0.613 (inactive),0.575,0.739,0.037,0.701,0.264,0.503
COC(=O)CCCCCCC(=O)Nc1ccc(NC(=O)CCCC[P+](c2ccccc2)(c2ccccc2)c2ccccc2)cc1,0.5,-0.238,-0.842,-0.186 (inactive),1.38,0.686,0.758,0.955,1.16,0.59
CCOC(=O)C[C@H]1[C@H](OC(=O)c2cc3ccccc3oc2=O)[C@@H](NC(=O)c2ccc(-c3ccccc3)cc2)c2cc(OCCCO)ccc2N1C(=O)c1ccccc1,1.17,-0.24,-0.466,-1.38 (inactive),1.02,1.04,0.613,1.05,1.22,0.479
CO[C@H]1O[C@H](CO)[C@@H](OC(=O)Nc2ccccc2-c2ccccc2)[C@H](OC(=O)Nc2ccc3c(c2)OCO3)[C@H]1OC(=O)Nc1ccc2c(c1)OCO2,1.38,0.244,0.485,-1.2 (inactive),1.24,1.32,0.17,1.43,0.298,0.752
[N-]=[N+]=NCc1ccccc1C[C@@]1(C(=O)NCc2ccccc2)N=C(c2ccc(OCCCO)cc2)O[C@@H]1c1ccccc1N=[N+]=[N-],-0.108,0.559,1.13,-0.758 (inactive),0.894,1.21,-0.475,-0.206,-0.666,0.376
C=CCOC(=O)[C@H]1[C@@H]2C(=O)O[C@@H](c3ccccc3)[C@@H](c3ccccc3)N2[C@@H](c2ccc(OCCOC(=O)[C@@H]3C[C@@H]4C(=O)N[C@@H](CCCCNC(C)=O)C(=O)N4[C@@H]3c3ccc(O)cc3)cc2)[C@]12C(=O)Nc1ccc(I)cc12,0.95,0.0153,0.127,-0.151 (inactive),1.33,1.27,1.08,1.3,0.789,0.732
CN(C)C(=O)[C@@]1(CCS(=O)(=O)c2ccccc2)N=C(c2ccc(OCCCO)cc2)O[C@H]1c1ccccc1,1.32,0.415,0.854,2.27 (inactive),0.961,1.29,-0.806,0.455,-0.94,0.54
O=C1OCC=C[C@H]2OC34C=CCN(c5ccc(Cl)cc5)C(=O)[C@H]3N(CCO)C(=O)[C@@H]4[C@@H]12 (stereo not given in full),0.201,-0.521,0.777,0.169 (inactive),-0.25,-0.747,-0.962,-1.68,-1.71,-0.303
